Measurements as given in PubChem BioAssay AID1210 (NMMLSC, 2008).
Activity calls are given as the source filed them.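 Rule for the calls: active = blocks over 70% of labeled estradiol binding at 10 µM, or over a set limit at 100 nM; inactive = the rest.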

Target: Estrogen receptor beta (Homo sapiens) (UniProt Q92731)
Assay: ERbeta ligand binders by competition, primary screen, cell-based, Cos7 ERbeta-GFP, flow cytometry (AID 1210);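 note: 0% = DMSO vehicle wells and 100% = complete loss of labeled estradiol signal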
Settings: fluorescent estrogen binding, stronger effect = higher value
[1] = ligand binding inhibition, at 0.1 µM

Estrogen receptor beta (Homo sapiens), sequence (Q92731 whole entry, looked up): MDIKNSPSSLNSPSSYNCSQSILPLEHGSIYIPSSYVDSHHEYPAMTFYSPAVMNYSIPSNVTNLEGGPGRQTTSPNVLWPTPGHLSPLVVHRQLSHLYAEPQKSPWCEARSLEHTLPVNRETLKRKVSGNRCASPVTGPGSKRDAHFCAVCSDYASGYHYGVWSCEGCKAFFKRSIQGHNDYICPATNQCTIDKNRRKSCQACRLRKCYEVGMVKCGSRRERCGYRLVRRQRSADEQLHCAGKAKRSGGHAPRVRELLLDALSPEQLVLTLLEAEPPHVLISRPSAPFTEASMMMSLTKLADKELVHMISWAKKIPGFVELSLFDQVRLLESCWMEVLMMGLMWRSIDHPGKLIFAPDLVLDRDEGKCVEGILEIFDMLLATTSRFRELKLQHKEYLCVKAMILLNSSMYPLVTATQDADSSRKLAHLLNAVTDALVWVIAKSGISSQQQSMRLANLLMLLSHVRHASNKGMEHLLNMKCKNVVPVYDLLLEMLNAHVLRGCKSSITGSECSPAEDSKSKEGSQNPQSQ

SMILES | inhibition (at 10 µM) | inhibition [1] [%]
Cc1noc(C)c1COc1ccc(C(=O)OCC(=O)N2c3ccccc3NC(=O)C2(C)C)cc1 | 42% (inactive) | 30
COc1ccc(OC)c(N2C(=O)[C@@H]3C(c4ccccc4Cl)=NO[C@@H]3C2=O)c1 | 52% (inactive) | 30
O=Cc1cn(-c2ccccc2)nc1-c1cc2c(ccc3ccccc32)oc1=O | 39% (active) | 81
Cc1ccnc(NS(=O)(=O)c2ccc(NC(=O)c3cc(-c4ccc(Br)cc4)nc4ccccc34)cc2)n1 | 0% (inactive) | 51
Cc1cc2n(c1)CCn1c(C)ccc1-2 | 17% (inactive) | 31
COc1ccc(OC)c(NC(=O)CSc2nc3ccccc3c3nc4ccccc4n23)c1 | 70% (inactive) | 16
Cc1c2cc(O)c(=O)cc-2oc2cc(O)c(O)cc12 | 67% (inactive) | 22
O=C(O)C1Nc2c(O)cc(Cl)c([N+](=O)[O-])c2C2C=CCC12 (stereo not drawn) | 31% (inactive) | 18
COc1ccc(N2Cc3cccc(C(=O)N4CCN(C(=O)c5ccco5)CC4)c3C2=O)cc1 | 29% (inactive) | 27
O=C(c1cccc(F)c1)N1CCN(C(=O)c2cc3ncc(Br)cn3n2)CC1 | 26% (inactive) | 38
Cc1ccccc1Nc1nnc(SCC(=O)NCc2ccco2)s1 | 26% (inactive) | 18
O=C(Cc1cccs1)Nc1ccccn1 | 39% (inactive) | 10
CCc1ccc2[nH]c(=O)c(C3C(C#N)=C(N)Oc4c3ccc3cccnc43)cc2c1 (stereo not drawn) | 23% (inactive) | 36
Oc1ccc(-c2cn3c(n2)SCC3)cc1 | 64% (inactive) | 10
CCOc1[nH]c(/N=C/c2ccco2)c(C#N)c1C#N | 35% (inactive) | 15
c1coc(-c2nn3c(-c4ccco4)nnc3s2)c1 | 37% (inactive) | 28
O=c1cc(-c2ccc(O)c(O)c2)oc2c(C3O[C@H](CO)[C@@H](O)[C@H](O)[C@H]3O)c(O)cc(O)c12 (stereo partly drawn) | 40% (inactive) | 17
Brc1cc2c(cc1C1Nc3ccccc3C3C=CCC31)OCO2 (stereo not drawn) | 20% (inactive) | 25
COc1ccc2c(c1)C1C=CCC1C(c1cc3c(cc1Br)OCO3)N2 (stereo not drawn) | 0% (inactive) | 41
COc1nc(-c2ccc(Cl)cc2)ccc1-c1noc(-c2ccco2)n1 | 72% (active) | 56

SMILES | inhibition (at 10 µM) | inhibition [1] [%]
Cc1cc(C)cc(OCC(=O)Nc2ccc(N3CCCC3)cc2)c1 | 71% (active) | 37
Cc1ccc(-c2nn(-c3ccccc3)cc2CSC(=N)N)cc1 | 38% (inactive) | 33
Cc1oc2c(C)c(O)ccc2c(=O)c1-c1ccc2ccccc2n1 | 15% (inactive) | 54
O=C1c2ccccc2NC(c2cccnc2)N1c1ccccc1F (stereo not drawn) | 63% (inactive) | 24
O=C(Oc1ccc(-c2cnc3ccccc3n2)cc1)c1ccc(Br)o1 | 72% (active) | 29
CCOc1cc(N2CCOCC2)c(OCC)cc1NC(=O)c1cc(-c2ccco2)nc2ccccc12 | 47% (inactive) | 48
COc1cc(C2C(C#N)=C(N)Oc3cc(C)oc(=O)c32)cc2c1OCO2 (stereo not drawn) | 32% (inactive) | 46
CCOC(=O)c1c(NC(=O)CSc2nnc(-c3ccccc3)o2)sc(C(C)=O)c1C | 40% (inactive) | 32
Cc1ccc(C(=O)NCC(=O)OCC(=O)c2c(N)n(C)c(=O)n(C)c2=O)s1 | 5% (inactive) | 25
Cc1cc(C)nc(NC(=O)CSc2nn(C)c(=S)s2)n1 | 6% (inactive) | 20
COc1ccc(C2Nc3ccccc3C(=O)N2c2ccccc2)cc1COc1ccccn1 (stereo not drawn) | 18% (inactive) | 17
COc1cc(OC)cc(C(=O)NC2CCN(C(=O)N3c4ccccc4Sc4ccccc43)CC2)c1 | 21% (inactive) | 16
Cc1nn(-c2ccccc2)c(/N=C/c2ccc(O)cc2)c1-c1ccccc1 | 78% (active) | 44
COc1ccc(-c2cn3c(C)c(C(=O)Nc4ccncc4)sc3n2)cc1 | 60% (inactive) | 19
CCOC(=O)CSc1nn(C)c(=S)s1 | 47% (active) | 72
COc1cc(C=C(c2nc3ccccc3s2)c2nc3ccccc3s2)ccc1O | 31% (inactive) | 57
O=S(=O)(Nc1ncnc2sc3c(c12)CCC3)c1ccc2ccccc2c1 | 12% (inactive) | 31
CCOC(=O)C1=C(C)NC(=O)NC1c1ccco1 (stereo not drawn) | 11% (inactive) | 15
CCCCNS(=O)(=O)c1ccc(NC(=O)C(Sc2ccccc2)c2ccccc2)cc1 (stereo not drawn) | 41% (inactive) | 14
